This is an account of results in PubChem BioAssay.

SMILES strings stand for the structures. Active and inactive are the calls of the source. Unless noted, how the calls were made is not given here.

The nature of assay [1]: HepG2 liver cancer cell viability effects, profiling panel, resazurin fluorescence, 24 h, PK04 Diversity Set (AID 1172). The conditions noted are these: higher = more signal.
A short description of assay [2]: basal S. cerevisiae growth modulation, no modifier, primary screen, OD600, strain BY4716, 24 h, basal condition (AID 1173). Conditions: OD600, 24 h, higher = more signal, called active from +8 up or from −8 down.
The nature of assay [3]: MM1S myeloma cell viability, profiling panel, resazurin fluorescence, basal, 24 h, PK04 Diversity Set (AID 1174).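 Further: MM1S multiple myeloma cell line.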 Conditions: higher = more signal, called active from +8 up or from −8 down.
Assay [4] concerns the target Dihydroorotate dehydrogenase (quinone), mitochondrial (Plasmodium falciparum (isolate 3D7)) (UniProt Q08210). The assay is described as follows: PfDHODH enzyme inhibitors, primary screen, biochemical, C-terminal His tag, absorbance 600 nm (AID 1175).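 Further: recombinant parasite enzyme with a five histidine tag at its C terminus.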 Conditions: DCIP absorbance 600 nm, higher = more signal, called active from +8 up or from −8 down.
The nature of assay [5]: S. cerevisiae RM11-1a growth modifiers, primary screen, strain RM11-1a, OD600, basal, 24 h (AID 1177).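 Further: cultures grown under basal conditions with no added stressor.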 The conditions noted are these: OD600, 24 h, higher = more signal, called active from +8 up or from −8 down.
Assay [6] is described as follows: E. coli acrAB mutant growth effects, primary screen, E. coli filamentation inducers, strain DRC39, OD650, 24 h (AID 1178).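 Further: growth measured as culture turbidity by optical density at 650 nm.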 Conditions: higher = more signal, called active from +8 up or from −8 down.
Assay [7] is described as follows: E. coli acrAB mutant growth effects, primary screen, E. coli filamentation inducers, strain DRC39, OD650, 48 h (AID 1179).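 Further: screen aims at cell division blockers that make cells filament.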 The conditions noted are these: E. coli DRC39 delta-acrAB growth, higher = more signal, called active from +8 up or from −8 down.
The nature of assay [8]: RPMI8226 myeloma cell viability, profiling panel, resazurin fluorescence, basal, 24 h, PK04 Diversity Set (AID 1180).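 Further: RPMI8826 multiple myeloma cell line at 5000 cells per well.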 The conditions noted are these: higher = more signal. A general note: The colour change of resazurin is a common sign of viable cells or microbes.
The target of assay [9] is E3 ubiquitin-protein ligase XIAP (Homo sapiens) (UniProt P98170). The assay can be described thus: XIAP binders, primary screen, biophysical, small-molecule microarray, fluorescence 635 nm (AID 1181).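 Further: score merges 667 nm emission and signal to noise over triplicate slides.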 Conditions: small-molecule microarray binding, higher = more signal.
E3 ubiquitin-protein ligase XIAP (Homo sapiens), sequence (P98170 whole entry, looked up): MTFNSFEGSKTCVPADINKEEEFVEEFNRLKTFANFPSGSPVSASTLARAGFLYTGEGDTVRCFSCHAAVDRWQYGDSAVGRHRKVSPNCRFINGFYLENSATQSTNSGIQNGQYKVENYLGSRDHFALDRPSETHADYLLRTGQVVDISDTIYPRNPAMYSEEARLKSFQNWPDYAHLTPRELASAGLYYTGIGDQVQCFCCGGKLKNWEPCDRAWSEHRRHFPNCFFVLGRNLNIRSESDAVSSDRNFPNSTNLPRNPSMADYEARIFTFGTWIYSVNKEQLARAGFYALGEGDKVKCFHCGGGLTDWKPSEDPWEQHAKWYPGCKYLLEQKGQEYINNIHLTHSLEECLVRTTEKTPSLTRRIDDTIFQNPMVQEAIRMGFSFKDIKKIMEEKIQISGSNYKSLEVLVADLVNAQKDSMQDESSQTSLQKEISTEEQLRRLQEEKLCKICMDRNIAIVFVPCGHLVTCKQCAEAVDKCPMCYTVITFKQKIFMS
Assay [10] concerns XIP peptide (Xip251-270) binding. The assay can be described thus: small-molecule binders of XIP peptide, primary screen, biochemical, small-molecule microarray, fluorescence 635/667 nm, 0.1 µg/mL protein (AID 1182). Conditions: fluorescent protein binding, 635 nm, higher = more signal, called active from +8 up or from −8 down.
For the next assay, the system named is XIP peptide (Xip251-270). The assay is described as follows: small-molecule binders of XIP peptide, primary screen, biochemical, small-molecule microarray, fluorescence 635/667 nm, 0.5 µg/mL protein (AID 1183). Conditions: small-molecule microarray binding, fluorescence 635 nm; higher = more signal.
The nature of assay [11]: Plasmodium falciparum growth inhibition, primary screen, strain 3D7, DAPI fluorescence, 100 nL (AID 1184).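 Further: parasites grown inside human red blood cells in medium with human serum.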 The conditions noted are these: P. falciparum 3D7 growth, 3 d, higher = more signal.
Assay [12] deals with Homeobox protein Hox-A13 (Mus musculus) (UniProt Q62424). The assay is described as follows: inhibitors of HoxA13-DNA binding, primary screen, biochemical, fluorescence polarization, labeled oligonucleotide (AID 1185). The conditions noted are these: 15 min, higher = more signal, called active from +8 up or from −8 down.
Homeobox protein Hox-A13 (Mus musculus), sequence (Q62424 whole entry, looked up): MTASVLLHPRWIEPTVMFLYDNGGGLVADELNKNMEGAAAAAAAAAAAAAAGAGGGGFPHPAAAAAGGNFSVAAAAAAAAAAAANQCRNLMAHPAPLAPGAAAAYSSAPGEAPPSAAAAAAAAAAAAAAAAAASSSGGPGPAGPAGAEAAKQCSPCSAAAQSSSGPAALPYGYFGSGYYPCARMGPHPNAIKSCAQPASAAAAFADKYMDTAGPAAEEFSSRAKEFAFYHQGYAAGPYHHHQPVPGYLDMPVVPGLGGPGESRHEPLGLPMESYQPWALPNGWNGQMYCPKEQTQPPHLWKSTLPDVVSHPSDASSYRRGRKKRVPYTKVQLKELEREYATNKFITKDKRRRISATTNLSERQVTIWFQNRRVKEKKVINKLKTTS
Assay [13] can be described thus: inhibitors of hydroxyurea-induced Chk1 phosphorylation, primary screen, imaging, HeLa, phospho-Chk1 antibody, percent positive cells (AID 1186). Conditions: hydroxyurea-induced phospho-Chk1 immunofluorescence imaging, higher = more signal.
Assay [14] can be described thus: inhibitors of hydroxyurea-induced Chk1 phosphorylation, primary screen, imaging, HeLa, phospho-Chk1 nuclear intensity (AID 1187). Conditions: hydroxyurea-induced phospho-Chk1 immunofluorescence imaging, higher = more signal.

Dihydroorotate dehydrogenase (quinone), mitochondrial (Plasmodium falciparum (isolate 3D7)), sequence (Q08210 whole entry, looked up): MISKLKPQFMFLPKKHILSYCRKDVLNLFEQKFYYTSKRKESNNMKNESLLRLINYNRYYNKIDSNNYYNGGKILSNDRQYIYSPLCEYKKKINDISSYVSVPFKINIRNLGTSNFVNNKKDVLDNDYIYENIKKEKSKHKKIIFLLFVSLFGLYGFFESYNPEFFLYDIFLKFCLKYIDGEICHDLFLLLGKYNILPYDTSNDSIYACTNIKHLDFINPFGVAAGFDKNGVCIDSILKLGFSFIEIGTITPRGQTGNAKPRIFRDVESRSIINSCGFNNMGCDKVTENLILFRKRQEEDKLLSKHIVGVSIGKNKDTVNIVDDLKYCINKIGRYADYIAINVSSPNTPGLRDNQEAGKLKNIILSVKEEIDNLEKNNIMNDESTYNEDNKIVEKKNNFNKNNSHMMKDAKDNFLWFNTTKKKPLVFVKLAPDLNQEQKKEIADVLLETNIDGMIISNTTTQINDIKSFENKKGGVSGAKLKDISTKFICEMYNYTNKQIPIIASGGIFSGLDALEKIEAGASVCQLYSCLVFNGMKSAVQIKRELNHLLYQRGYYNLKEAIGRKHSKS

Regarding `Cc1ccc(S[C@]2(C(=O)NCCN3CCOCC3)CC(=O)N(C3Cc4ccccc4C3)[C@@H]2c2ccc(CO)cc2I)cc1`, the z-score in assay [1] was 0.0862; in assay [2] it was -5.55 (inactive); in assay [3] it was -1.48 (inactive); in [5] it was -2.62 (inactive); in assay [6], -0.0522 (inactive); in assay [7] it was -0.169 (inactive). Moreover, the z-score is -1.41 in assay [8]; -0.861 in assay [11]; -2.43 (inactive) in assay [12]; 0.18 (inactive) in assay [13]; 0.764 (inactive) in [14]. Further, the composite z-score in assay [4] was -0.24 (inactive); in assay [9], 0.194; in assay [10], 0.669 (inactive); in the assay on XIP peptide (Xip251-270), 0.771.

Turning to `O=C1c2ccccc2[C@](Cc2ccccc2I)(C(=O)NCC(F)(F)F)[C@H](c2ccc(CO)cc2)N1Cc1ccccc1C(F)(F)F`, the z-score in assay [1] is 0.226; in [2] it was -1.29 (inactive); in assay [3], 1.13 (inactive); in [5], -0.719 (inactive); in assay [6], 0.775 (inactive); in assay [7] it was 0.23 (inactive). The z-score in assay [8] was 1.69; in assay [11], 0.121; in assay [12] it was -2.47 (inactive); in [13] it was -0.103 (inactive); in assay [14], 0.14 (inactive). Besides, the composite z-score in assay [4] was -0.449 (inactive); in assay [9], -0.174; in assay [10] it was 0.57 (inactive); in the assay with XIP peptide (Xip251-270) it was 0.188.

Regarding `C=CCN1C(=O)[C@]2(O[C@H](CCn3cc(CCO)nn3)[C@@H]([Si](C)(C)c3ccc(OC)cc3)[C@@H]2C)c2cc(NC(=O)c3ccc(OC)cc3)ccc21`, the z-score is -1.89 in assay [1]; -2.6 (inactive) in assay [2]; -4.32 (inactive) in [3]; 1.23 (inactive) in assay [5]; 1.8 (inactive) in assay [6]; 0.797 (inactive) in assay [7]. For the same molecule, the z-score in assay [8] is -4.33; in assay [11], -2.84; in [12] it was -4.21 (inactive); in [13], -0.798 (inactive); in assay [14] it was -0.823 (inactive). For the same molecule, the composite z-score was 1.31 (inactive) in assay [4], -0.104 in assay [9], 1.02 (inactive) in [10] and 0.18 in the assay with XIP peptide (Xip251-270).

For the molecule `C=CCN(C(=O)C1N(c2ccc(CCO)cc2)C(=O)C2C(C(=O)O)C3C=CC21O3)C(C)(C)C` (stereo not given), the z-score in assay [1] is 0.43; in assay [2], -1.39 (inactive); in assay [3] it was 1.06 (inactive); in assay [5], -1.41 (inactive); in [6] it was 1.44 (inactive); in assay [7], 0.94 (inactive). Further, the z-score was 0.327 in assay [8]; -1.71 in [11]; 0.729 (inactive) in [12]; 0.0293 (inactive) in assay [13]; -0.112 (inactive) in [14]. Also, the composite z-score in [4] is -0.363 (inactive); in assay [9], -0.253; in assay [10], 0.865 (inactive); in the assay with XIP peptide (Xip251-270), -1.52.

On to `CC(C)[Si](OCCCNS(=O)(=O)c1ccc(Br)cc1)(C(C)C)C(C)C`, for which the z-score in [1] was 1.49; in assay [2], -1.79 (inactive); in assay [3], 0.766 (inactive); in assay [5], -2.85 (inactive); in assay [6] it was 2.79 (inactive); in assay [7], 2.3 (inactive). For the same molecule, the z-score in [8] was -1.26; in assay [11], -1.12; in [12], -0.361 (inactive); in assay [13], -0.672 (inactive); in assay [14], -1.01 (inactive). Further, the composite z-score in assay [4] was 0.0026 (inactive); in assay [9] it was -0.18; in assay [10], -0.0972 (inactive); in the assay on XIP peptide (Xip251-270), 0.195.

`COC(=O)C[C@H]1O[C@]2(C(=O)N(C)c3ccccc32)[C@@H](C)[C@@H]1[Si](C)(C)c1ccc(OC)cc1`: the z-score in assay [1] was -0.0652; in assay [2], -4.08 (inactive); in assay [3], 0.504 (inactive); in assay [5], -1.41 (inactive); in assay [6] it was 2.5 (inactive); in [7] it was 0.871 (inactive). The z-score in assay [8] is 0.452; in assay [11], -2.41; in assay [12] it was -6.13 (inactive); in assay [13], 0.463 (inactive); in [14], 0.688 (inactive). Further, the composite z-score was 0.939 (inactive) in assay [4], 0.0942 in assay [9], -0.539 (inactive) in [10] and 0.414 in the assay with XIP peptide (Xip251-270).

Regarding `CO[C@H]1O[C@H](CO)[C@@H](OC(=O)Nc2ccccc2)[C@H](OC(=O)Nc2ccc3c(c2)OCO3)[C@@H]1OC(=O)Nc1ccc2c(c1)OCO2`, the z-score was -0.667 in assay [1]; -0.0273 (inactive) in [2]; 0.238 (inactive) in assay [3]; 1.21 (inactive) in assay [5]; 1.84 (inactive) in [6]; 0.228 (inactive) in assay [7]. For the same molecule, the z-score in assay [8] is -0.365; in [11], -1.9; in assay [12] it was -9.6 (active); in [13], 0.149 (inactive); in assay [14] it was 0.121 (inactive). Also, the composite z-score is -0.167 (inactive) in assay [4], 0.136 in assay [9], 2.23 (inactive) in assay [10] and 0.863 in the assay with XIP peptide (Xip251-270).
